Active and inactive are the calls of the source. How the source made its calls: active means hit-call score of the fitted dose curve at least 0.9, where 1 is the maximum; inactive means score below 0.9.

Read-out in test [1]: TIMP metallopeptidase inhibitor 1 (TIMP1), TIMP1 (gene 7076)
Put plainly: BSK_hDFCGF_TIMP1: BioMAP Diversity Plus: hDFCGF Assay for TIMP metallopeptidase inhibitor 1 (TIMP1) Biomarker Activity (AID 2283062). Conditions: primary human foreskin fibroblasts; actives raise or lower the signal. An outline of the steps: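 Primary human foreskin fibroblasts in the hDFCGF system were dosed with compound for 24 h, then TIMP-1 was measured by ELISA. Activity was fitted bidirectionally relative to DMSO control; parallel SRB staining assessed cytotoxicity.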

Read-out in test [2]: Monokine induced gamma interferon (MIG), CXCL9 (gene 4283)
In words: BSK_hDFCGF_MIG: BioMAP Diversity Plus: hDFCGF Assay for Monokine induced gamma interferon (MIG) Biomarker Activity (AID 2283063). The conditions noted are these: primary human foreskin fibroblasts; actives raise or lower the signal. An outline of the steps: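 ELISA read-out of MIG from primary human dermal fibroblasts 24 h post-dosing. Gain or loss of signal fitted bidirectionally, DMSO as baseline.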

Read-out in test [3]: Matrix Metallopeptidase 1 (MMP1), MMP1 (gene 4312)
Put plainly: BSK_hDFCGF_MMP1: BioMAP Diversity Plus: hDFCGF Assay for Matrix Metallopeptidase 1 (MMP1) Biomarker Activity (AID 2283064). The conditions noted are these: primary human foreskin fibroblasts; actives raise or lower the signal. An outline of the steps:
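hDFCGF primary fibroblasts (human foreskin); chemical added; 24 h; MMP1 by ELISA; bidirectional fit vs DMSO.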

Read-out in test [4]: Vascular cell adhesion molecule 1 (VCAM1), VCAM1 (gene 7412)
In words: BSK_hDFCGF_VCAM1: BioMAP Diversity Plus: hDFCGF Assay for Vascular cell adhesion molecule 1 (VCAM1) Biomarker Activity (AID 2283065). The conditions noted are these: primary human foreskin fibroblasts; actives raise or lower the signal. An outline of the steps: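 Primary human foreskin fibroblasts (hDFCGF system) were dosed with chemical and VCAM-1 was measured by ELISA 24 h later. Bidirectional curve fitting used DMSO as negative control and activity baseline.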

Read-out in test [5]: Plasminogen activator inhibitor-1 (PAI1), SERPINE1 (gene 5054)
Put plainly: BSK_hDFCGF_PAI1: BioMAP Diversity Plus: hDFCGF Assay for Plasminogen activator inhibitor-1 (PAI1) Biomarker Activity (AID 2283066). The conditions noted are these: primary human foreskin fibroblasts; actives raise or lower the signal. An outline of the steps: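 PAI-1 levels, determined by ELISA, served as the endpoint in human foreskin fibroblast cultures exposed to compound for 24 h, with DMSO as baseline.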

Read-out in test [6]: Intercellular Adhesion Molecule 1 (ICAM1), ICAM1 (gene 3383)
Put plainly: BSK_KF3CT_ICAM1: BioMAP Diversity Plus: KF3CT Assay for Intercellular Adhesion Molecule 1 (ICAM1) Biomarker Activity (AID 2283067). Conditions: primary human keratinocytes with fibroblasts; actives raise or lower the signal. An outline of the steps: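 Human keratinocyte plus foreskin fibroblast primary co-culture was exposed to chemical for 24 h. ICAM-1 was then quantified by ELISA, and the data were fit bidirectionally against DMSO as the negative control and baseline.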

Read-out in test [7]: Interferon-gamma inducible Protein 10 (IP10), CXCL10 (gene 3627)
Put plainly: BSK_KF3CT_IP10: BioMAP Diversity Plus: KF3CT Assay for Interferon-gamma inducible Protein 10 (IP10) Biomarker Activity (AID 2283068). Conditions: primary human keratinocytes with fibroblasts; actives raise or lower the signal. An outline of the steps:
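ELISA read-out of IP-10 after 24 h chemical dosing of human skin primary co-culture (keratinocytes, foreskin fibroblasts). Gain or loss of signal relative to DMSO, bidirectional curve fit.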

A short description of test [8]: BSK_KF3CT_SRB: Viability Assessment in the BioMAP Diversity Plus: KF3CT Assay (AID 2283069).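 Further: total protein by sulforhodamine B staining as a cytotoxicity measure; read 24 h after compound addition; fitted for both signal gain and loss against DMSO baseline.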 Conditions: primary human keratinocytes with fibroblasts. In outline: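 Keratinocytes co-cultured with foreskin fibroblasts (human primary); chemical added, 24 h; fix 10% TCA, stain 0.1% SRB, A560. Bidirectional fit vs DMSO.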
Read-out in test [9]: Interleukin-1 alpha (IL1a), IL1A (gene 3552)
In words: BSK_KF3CT_IL1a: BioMAP Diversity Plus: KF3CT Assay for Interleukin-1 alpha (IL1a) Biomarker Activity (AID 2283070). The conditions noted are these: primary human keratinocytes with fibroblasts; actives raise or lower the signal. An outline of the steps:
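Chemicals were dosed onto co-cultured human keratinocytes and foreskin fibroblasts, IL-1a was quantified by ELISA at 24 h, and activity was fitted in both directions relative to DMSO controls.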

Read-out in test [10]: TIMP metallopeptidase inhibitor 2 (TIMP2), TIMP2 (gene 7077)
In words: BSK_KF3CT_TIMP2: BioMAP Diversity Plus: KF3CT Assay for TIMP metallopeptidase inhibitor 2 (TIMP2) Biomarker Activity (AID 2283071). Conditions: primary human keratinocytes with fibroblasts; actives raise or lower the signal. An outline of the steps: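 Keratinocyte–fibroblast co-culture, 24 h exposure; TIMP-2 ELISA, DMSO-normalised bidirectional fit. Parallel SRB (0.1%, TCA-fixed, 560 nm) total-protein staining gauges cytotoxicity.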

Read-out in test [11]: Transforming growth factor beta 1 (TGFb1), TGFB1 (gene 7040)
Put plainly: BSK_KF3CT_TGFb1: BioMAP Diversity Plus: KF3CT Assay for Transforming growth factor beta 1 (TGFb1) Biomarker Activity (AID 2283072). Conditions: primary human keratinocytes with fibroblasts; actives raise or lower the signal. In outline: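 Signal changes in either direction, relative to DMSO, define activity here. TGF-b1 is read by ELISA from a human keratinocyte-fibroblast co-culture 24 h post-dose.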

Read-out in test [12]: C-C motif chemokine 2 (Homo sapiens) (UniProt P13500)
Put plainly: BSK_KF3CT_MCP1: BioMAP Diversity Plus: KF3CT Assay for Monocyte Chemoattractant Protein 1 (MCP1/CCL2) Biomarker Activity (AID 2283073). Conditions: primary human keratinocytes with fibroblasts; actives raise or lower the signal. An outline of the steps:
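Human keratinocyte plus foreskin fibroblast primary co-culture exposed to chemical for 24 h. MCP-1 levels measured by ELISA. Bidirectional curve fitting relative to DMSO negative control as baseline.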

Read-out in test [13]: Matrix Metallopeptidase 9 (MMP9), MMP9 (gene 4318)
In words: BSK_KF3CT_MMP9: BioMAP Diversity Plus: KF3CT Assay for Matrix Metallopeptidase 9 (MMP9) Biomarker Activity (AID 2283074).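 On AC50: MMP9 protein level quantified by ELISA in the co-culture.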 Conditions: primary human keratinocytes with fibroblasts; actives raise or lower the signal. An outline of the steps: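 Human keratinocyte/foreskin fibroblast co-culture; compound added; 24 h; MMP-9 by ELISA; bidirectional fit vs DMSO baseline.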

Read-out in test [14]: urokinase plasminogen activator (uPA), PLAU (gene 5328)
Put plainly: BSK_KF3CT_uPA: BioMAP Diversity Plus: KF3CT Assay for urokinase plasminogen activator (uPA) Biomarker Activity (AID 2283075). Conditions: primary human keratinocytes with fibroblasts; actives raise or lower the signal. An outline of the steps: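 ELISA readout of uPA, analyzed for signal gain or loss relative to DMSO, from a human primary keratinocyte–foreskin fibroblast co-culture measured 24 h after chemical treatment.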

Read-out in test [15]: CD40, CD40 (gene 958)
In words: BSK_LPS_CD40: BioMAP Diversity Plus: LPS Assay for CD40 Biomarker Activity (AID 2283076). The conditions noted are these: primary human HUVEC with PBMC; actives raise or lower the signal. In outline: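 Primary human umbilical vein endothelial cells co-cultured with peripheral blood mononuclear cells, LPS-stimulated, were dosed with chemical and read 24 h later. CD40 levels were measured by ELISA and fitted bidirectionally against DMSO as negative control and baseline.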

Read-out in test [16]: E-selectin (Homo sapiens) (UniProt P16581)
In words: BSK_LPS_Eselectin: BioMAP Diversity Plus: LPS Assay for Eselectin Biomarker Activity (AID 2283077). Conditions: primary human HUVEC with PBMC; actives raise or lower the signal. An outline of the steps:
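Human umbilical vein endothelial cells co-cultured with peripheral blood mononuclear cells under LPS stimulation; E-selectin measured by ELISA 24 h after chemical dosing. Activity fitted bidirectionally against DMSO as negative control and baseline.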

Read-out in test [17]: Interleukin-8 (IL8), CXCL8 (gene 3576)
In words: BSK_LPS_IL8: BioMAP Diversity Plus: LPS Assay for Interleukin-8 (IL8) Biomarker Activity (AID 2283078). The conditions noted are these: primary human HUVEC with PBMC; actives raise or lower the signal. In outline: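 Human umbilical vein endothelial cells co-cultured with PBMC were stimulated with LPS; IL-8 levels were measured by ELISA 24 h after chemical dosing. Activity was fitted bidirectionally against DMSO as negative control and baseline.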

Test [18] can be described thus: BSK_LPS_SRB: Viability Assessment in the BioMAP Diversity Plus: LPS Assay (AID 2283079).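 Further: total protein by sulforhodamine B absorbance as a cytotoxicity measure; measured one day after compound addition; fitted in both directions against DMSO so loss or gain of signal counts.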 Conditions: primary human HUVEC with PBMC. An outline of the steps:
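Human umbilical vein endothelial cells co-cultured with PBMC (LPS system) were dosed for 24 h. Total protein was stained with 0.1% sulforhodamine B after 10% TCA fixation, read at 560 nm, and fitted bidirectionally against DMSO baseline.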

Read-out in test [19]: Monocyte Chemoattractant Protein-1 (MCP1), CCL2 (gene 6347)
Put plainly: BSK_LPS_MCP1: BioMAP Diversity Plus: LPS Assay for Monocyte Chemoattractant Protein-1 (MCP1) Biomarker Activity (AID 2283081).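 On AC50: co-culture stimulated with LPS; secreted MCP-1 protein quantified by ELISA in culture supernatant.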 Conditions: primary human HUVEC with PBMC; actives raise or lower the signal. An outline of the steps:
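HUVEC plus PBMC co-culture (human primary cells, LPS system) exposed to test chemical for 24 h; MCP-1 measured by ELISA. Bidirectional curve fitting against DMSO baseline; parallel SRB total-protein staining flags overt cytotoxicity.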

Read-out in test [20]: Interleukin-1 alpha (IL1a), IL1A (gene 3552)
In words: BSK_LPS_IL1a: BioMAP Diversity Plus: LPS Assay for Interleukin-1 alpha (IL1a) Biomarker Activity (AID 2283080). The conditions noted are these: primary human HUVEC with PBMC; actives raise or lower the signal. An outline of the steps: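 Human umbilical vein endothelial cells co-cultured with peripheral blood mononuclear cells were LPS-stimulated and exposed to test chemicals for 24 h. IL-1 alpha was quantified by ELISA, with bidirectional curve fitting against DMSO as the negative control and baseline.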

Chain of E-selectin (Homo sapiens) (P16581 whole entry, looked up): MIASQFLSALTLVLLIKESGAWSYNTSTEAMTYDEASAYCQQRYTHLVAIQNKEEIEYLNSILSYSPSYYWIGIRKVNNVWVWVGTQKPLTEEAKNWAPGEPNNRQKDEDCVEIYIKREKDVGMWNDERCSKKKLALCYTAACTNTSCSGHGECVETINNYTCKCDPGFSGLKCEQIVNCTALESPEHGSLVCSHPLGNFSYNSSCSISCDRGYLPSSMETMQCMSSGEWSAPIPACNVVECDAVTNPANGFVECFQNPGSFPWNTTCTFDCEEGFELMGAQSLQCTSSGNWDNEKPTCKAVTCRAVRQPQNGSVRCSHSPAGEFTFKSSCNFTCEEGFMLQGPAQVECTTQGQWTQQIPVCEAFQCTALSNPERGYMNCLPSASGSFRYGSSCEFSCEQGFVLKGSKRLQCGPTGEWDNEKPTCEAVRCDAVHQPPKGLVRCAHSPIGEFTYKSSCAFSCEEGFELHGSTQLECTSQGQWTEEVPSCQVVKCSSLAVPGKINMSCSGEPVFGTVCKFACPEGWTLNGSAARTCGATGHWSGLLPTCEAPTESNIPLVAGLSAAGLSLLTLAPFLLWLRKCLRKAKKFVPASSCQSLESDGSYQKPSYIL

For `CCCCCCCCCCCO`, the result in test [1], in [3], in [4], in [5], in [6] and in [7] was inactive. The outcome in test [8], in [9], in [10], in test [11], in [12] and in test [13] was inactive. The outcome in [14], in test [15], in [16], in [17], in test [18] and in test [19] was inactive. Moreover, the AC50 in test [2] was 32.1 µM (active).
For the compound `O=c1c(-c2ccc(O)cc2)coc2cc(O)cc(O)c12`, the outcome in [1], in test [2], in [4], in test [6], in test [7] and in test [8] was inactive. In addition, the outcome in [9], in test [10], in [11], in [12] and in test [14] was inactive. Moreover, the half-maximal activity concentration (AC50) in test [3] was 15.1 µM (active); in test [5] it was 20 µM (active); in [13], 20 µM (active); in test [15], 14.3 µM (active); in [16] it was 31.7 µM (active); in test [17] it was 20 µM (active). The concentration at half-maximal activity (AC50) is 12 µM (active) in test [18] and 17.9 µM (active) in [19].
As to `O=C(O)Cn1c(=O)n(Cc2ccc(Br)cc2F)c(=O)c2ccc(Cl)cc21`, the outcome in [1], in test [2], in test [3], in test [4], in [5] and in [6] was inactive. Moreover, the outcome in test [7], in test [8], in test [9], in test [10], in [11] and in test [12] was inactive. The result in test [13], in [14], in [15], in test [16], in [17] and in [18] was inactive. The outcome in [20] and in test [19] was inactive.

The record behind these values is PubChem BioAssay (EPA / NIEHS).
